This is an account of results in PubChem BioAssay (NCATS).

The nature of experiment [1]: NS1 protein of Zika virus - qHTS assay to identify small molecule inhibitors in human HEK 293 cells (AID 1347053). Note: nearly all actives have a fitted effect of over 55% in size. Particulars: HEK293 ZIKV MR766 infection, NS1 TR-FRET, 24 h; series mostly up to 46.1 µM. Put shortly:
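Inhibition of NS1 expression was scored in HEK 293 cells given compound 1 h ahead of MR766 virus (MOI = 0.5). Following 24 h at 37 C, two anti-NS1 antibodies generated a TR-FRET signal, scaled between uninfected and infected controls.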

Experiment [2] can be described thus: qHTS of pediatric cancer cell lines to identify multiple opportunities for drug repurposing: Primary screen for Saos-2 cells (AID 1347097). Note: nearly all actives have a fitted effect of over 40% in size. Note: potency is the fitted concentration of half-maximal effect. Conditions: Saos-2 viability, CellTiter-Glo ATP luminescence, 48 h; series mostly up to 46 µM. Put shortly: (§1)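 Primary screen of approved and investigational compounds on cells in growth media at 37 degrees C, 5% CO2. MIPE set at 11-point and NPC set at 8-point dilutions; viability scored by ATP-based luminescence at 48 hours.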

A short description of experiment [3]: qHTS of pediatric cancer cell lines to identify multiple opportunities for drug repurposing: Primary screen for DAOY cells (AID 1347090). Note: nearly all actives have a fitted effect of over 55% in size. Particulars: DAOY medulloblastoma viability, CellTiter-Glo luminescence, 48 h; series mostly up to 46 µM. Put shortly:
(§2)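 Eight- or eleven-point concentration series, 48 h treatment at 37 degrees C in growth media; readout CellTiter-Glo luminescence. Potency and efficacy were taken from the concentration-response curves.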

Experiment [4] can be described thus: qHTS of pediatric cancer cell lines to identify multiple opportunities for drug repurposing: Primary screen for SJ-GBM2 cells (AID 1347091). Particulars: SJ-GBM2 viability, CellTiter-Glo luminescence, 48 h; series mostly up to 46 µM. Put shortly: as §2
On the technique in general: Quantitative high-throughput screening tests each substance at several concentrations.

Experiment [5] in a line: qHTS of pediatric cancer cell lines to identify multiple opportunities for drug repurposing: Primary screen for A673 cells (AID 1347092). Note: nearly all actives have a fitted effect of over 45% in size. Note: potency is the fitted concentration of half-maximal effect. Conditions: A673 Ewing sarcoma viability, CellTiter-Glo ATP luminescence, 48 h; series mostly up to 46 µM. Put shortly: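 Cells are plated, rested 5 h, dosed by pintool, incubated 48 h, then lysed with CellTiter-Glo and read by luminescence. DMSO is the neutral control; bortezomib at 2.3 uM final is the positive control.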

The nature of experiment [6]: qHTS of pediatric cancer cell lines to identify multiple opportunities for drug repurposing: Primary screen for BT-37 cells (AID 1347094). Conditions: BT-37 viability, CellTiter-Glo luminescence, 48 h; series mostly up to 57.3 µM. Put shortly: as §1
Experiment [7] can be described thus: qHTS of pediatric cancer cell lines to identify multiple opportunities for drug repurposing: Primary screen for NB-EBc1 cells (AID 1347095). Note: potency is the fitted concentration of half-maximal effect. Particulars: NB-EBc1 neuroblastoma viability, CellTiter-Glo luminescence, 48 h; series mostly up to 46 µM. Put shortly:
as §1

Experiment [8] can be described thus: qHTS of pediatric cancer cell lines to identify multiple opportunities for drug repurposing: Primary screen for U-2 OS cells (AID 1347096). Note: nearly all actives have a fitted effect of over 50% in size. Conditions: U-2 OS viability, CellTiter-Glo luminescence, 48 h; series mostly up to 46 µM. Put shortly:
(§3)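 Cells (500-1,000/well) in growth media were settled 5 h at 37 degrees C, then given compounds for 48 h. Viability was read as CellTiter-Glo luminescence. Primary runs used MIPE at 11 points (0.78 nM-46 µM) and NPC at 8 points (0.59 nM-46 µM); follow-ups used 11 points.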

The nature of experiment [9]: qHTS of pediatric cancer cell lines to identify multiple opportunities for drug repurposing: Primary screen for SK-N-SH cells (AID 1347098). Note: nearly all actives have a fitted effect of over 65% in size. Conditions: SK-N-SH viability, CellTiter-Glo luminescence, 48 h; series mostly up to 57 µM. Put shortly:
(§4)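 Cells (500-1,000/well) rested 5 h, then received compounds for 48 h; metabolically active cells were measured by CellTiter-Glo luminescence. Final concentrations spanned up to 46 µM (MIPE, 11-point) or 0.59 nM-46 µM (NPC, 8-point) in primary screens, 11-point in follow-ups.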

The nature of experiment [10]: qHTS of pediatric cancer cell lines to identify multiple opportunities for drug repurposing: Primary screen for NB1643 cells (AID 1347099). Note: nearly all actives have a fitted effect of over 50% in size. Note: potency is the fitted concentration of half-maximal effect. Conditions: NB1643 neuroblastoma viability, CellTiter-Glo luminescence, 48 h; series mostly up to 46 µM. Put shortly: as §1
Experiment [11] in a line: qHTS of pediatric cancer cell lines to identify multiple opportunities for drug repurposing: Primary screen for LAN-5 cells (AID 1347100). Conditions: LAN-5 neuroblastoma viability, CellTiter-Glo luminescence, 48 h; series mostly up to 46 µM. Put shortly:
as §3

Experiment [12] can be described thus: qHTS of pediatric cancer cell lines to identify multiple opportunities for drug repurposing: Primary screen for BT-12 cells (AID 1347101). Note: nearly all actives have a fitted effect of over 25% in size. Particulars: BT-12 viability, CellTiter-Glo luminescence, 48 h; series mostly up to 57.3 µM. Put shortly:
as §4

Experiment [13] can be described thus: qHTS of pediatric cancer cell lines to identify multiple opportunities for drug repurposing: Primary screen for SK-N-MC cells (AID 1347093). Conditions: SK-N-MC viability, CellTiter-Glo luminescence, 48 h; series mostly up to 46 µM. Put shortly:
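Metabolically active cells were quantified by ATP-dependent luminescence (CellTiter-Glo, 15 min at room temperature) following 48 h treatment. Cells had been plated at 500-1,000 per well and settled for 5 h beforehand.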

Results filed as inconclusive are left out. Active and inactive are the calls of the source. Calls come from the whole dose curve; as a rule, active = well fitted curve in the direction sought with a large enough effect; inconclusive = small, poorly fitted or top-dose-only effect, or another doubt; inactive = no such curve, though single readings can be large; an effect the other way counts as inactive or inconclusive.

With `Cc1cc(C(C#N)c2ccc(Cl)cc2)c(Cl)cc1NC(=O)c1cc(I)cc(I)c1O` (stereo unspecified), the Potency result in experiment [1] was “inactive”. For the same compound, the Potency in experiment [2] was 26.6 µM (active).
`COC(=O)[C@H]1[C@H]2C[C@@H]3c4[nH]c5cc(OC)ccc5c4CCN3C[C@H]2C[C@@H](OC(=O)COc2ccc(OC)cc2)[C@@H]1OC`: the Potency result in experiment [1], in experiment [3], in experiment [4], in experiment [5], in experiment [6] and in experiment [7] was “inactive” in each case. In addition, the Potency result in [8], in [2], in [9], in experiment [10], in experiment [11] and in [12] was “inactive” each time.
`CC1(C)S[C@@H]2[C@H](NC(=O)Cc3ccccc3)C(=O)N2[C@H]1C(=O)O` (tested in a mixture with another compound): the Potency result in experiment [1], in experiment [3], in experiment [4], in experiment [13], in experiment [6] and in experiment [7] was “inactive” in each case. The Potency result in experiment [8], in [2], in [9], in [10], in experiment [11] and in experiment [12] was “inactive” throughout.
For the compound `CCN(CC)CCSC(=O)C(c1ccccc1)c1ccccc1`, the Potency result in experiment [1], in experiment [3], in [6], in experiment [8], in [2] and in experiment [9] was “inactive” throughout. Also, the Potency entry in experiment [12] is “inactive”. The Potency in [5] is 21.1 µM (active); in experiment [7], 23.7 µM (active); in [10] it was 23.7 µM (active).
For the compound `CN1CCCCC1CCN1c2ccccc2Sc2ccc(S(C)=O)cc21` (stereo unspecified), the Potency result in experiment [1], in [3], in experiment [4], in [13], in [6] and in experiment [7] was “inactive” throughout. The Potency entry in [2], in [10], in experiment [11] and in [12] was “inactive” in each case.
